# Screens: PubChem BioAssay, National Center for Advancing Translational Sciences (NCATS)
# A selection: hits, their analogues and other compounds. The true share with any hit is near 6%.
# ALOX15 inhib = inhibitors of human 15-lipoxygenase (ALOX15); P16050; purified 15hLO-1, xylenol orange hydroperoxide absorbance; Potency, µM (series often up to 57.1 µM), usual class: inhibitors; 74,000 tested, 1.4% active; AID 887; note: nearly all actives have a fitted effect of over 55% in size
#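 40 nM 15hLO-1 + cpd, 15 min RT; start w/ 50 uM AA (final), 6 min RT; stop/detect w/ 200 uM XO + 300 uM Fe(II) in 50 mM H2SO4, 30 min; A573/A405. Buffer 25 mM Hepes pH 7.5, 0.01% Triton X-100. No-enzyme wells as negative control.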
# Tau fil binding = binders of human tau filaments; recombinant tau filaments, thioflavin S fluorescence, 15 h; filaments grown with octadecylsulfate alongside compound; Potency, µM (highest dose often 57.1 µM); 71,000 tested, 2% active; AID 596;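 note: actives lower thioflavin S fluorescence by blocking filaments or displacing dye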
#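 Recombinant tau protein (human, 1 uM final) plus 30 uM ODS in HEPES pH 7.4 with NaCl, DTT and thioflavine S. Compound present from the start; fluorescence at 510 nm after 15 h, 37 C.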
# Pol III holo inh = blocks replication by bacterial DNA polymerase III holoenzyme; reconstituted DNA polymerase III holoenzyme replication, biochemical; Potency, µM (highest dose often 57.1 µM); 71,000 tested, 0.25% active; AID 603
#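 Reconstituted *E. coli* holoenzyme (0.35 nM Pol III, 1 nM beta, 154 nM SSB, 2 nM primase) was preincubated with compound for 15 min at RT. Synthesis on 1.4 nM ssM13Gori ran 35 min, then was stopped with PicoGreen/EDTA and read as dsDNA fluorescence.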
# Luciferase inh = firefly luciferase inhibition; P08659; purified firefly luciferase, luminescence, 8 min; Potency, µM (series often up to 57.1 µM), usual class: inhibitors; 72,000 tested, 2.2% active; note: nearly all actives have a fitted effect of over 40% in size
# Target sequence (P08659 whole entry, looked up): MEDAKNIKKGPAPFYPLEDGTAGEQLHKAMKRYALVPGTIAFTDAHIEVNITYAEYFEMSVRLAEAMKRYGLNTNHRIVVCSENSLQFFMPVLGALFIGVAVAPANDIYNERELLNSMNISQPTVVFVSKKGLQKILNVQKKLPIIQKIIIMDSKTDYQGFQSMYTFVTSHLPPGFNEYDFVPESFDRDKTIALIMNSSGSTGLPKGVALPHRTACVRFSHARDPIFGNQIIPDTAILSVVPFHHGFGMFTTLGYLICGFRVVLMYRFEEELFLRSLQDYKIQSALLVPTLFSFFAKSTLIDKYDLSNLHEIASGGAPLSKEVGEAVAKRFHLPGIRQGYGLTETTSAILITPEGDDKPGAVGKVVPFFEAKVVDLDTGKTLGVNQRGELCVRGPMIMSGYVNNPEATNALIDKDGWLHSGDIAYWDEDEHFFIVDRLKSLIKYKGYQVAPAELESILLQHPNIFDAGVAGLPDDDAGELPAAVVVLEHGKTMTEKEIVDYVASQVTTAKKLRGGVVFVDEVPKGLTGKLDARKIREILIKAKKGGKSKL
#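 Titration-based qHTS; buffer 50 mM imidazole pH 7.2, 50 mM KCl, 7 mM MgCl2, 10 uM ATP, 0.01% Tween 20, 0.05% BSA; luciferase/luciferin detector mix added after compound; 8 min, ambient; luminescence.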
# PK Bst = modulators of Bacillus stearothermophilus pyruvate kinase; purified pyruvate kinase, luminescence ATP production; ribose 5-phosphate activator present at AC10; Potency, µM; 51,000 tested, 1.2% active; in the data active = potency below about 11 µM; inconclusive = mostly about 12 µM to 25 µM;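 the screen sought inhibitors and activators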
# ERK AVP block = blocks ERK signaling stimulated by vasopressin. HEK293-V1b, vasopressin-stimulated pERK AlphaScreen. Potency, µM (titrated, usually from 57.5 µM), hits mostly inhibitors. 72,000 tested, 0.99% active. AID 995; note: nearly all actives have a fitted effect of over 55% in size
#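 HEK293 cells stably expressing V1b receptor, seeded overnight in 1% FBS, were treated with compounds for 30 min at 37C, then stimulated 5 min with 25 nM vasopressin; phospho-ERK read by AlphaScreen SureFire after lysis.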
# Numbers stand for hits; - = inactive; ? = inconclusive; . = no result shown; ! = repeats disagree; [ ] = remark or other dose. Unless noted, calls come from the whole dose curve; as a rule, active = well fitted curve in the direction sought with a large enough effect; inconclusive = small, poorly fitted or top-dose-only effect, or another doubt; inactive = no such curve, though single readings can be large; an effect the other way counts as inactive or inconclusive.
SMILES,ALOX15 inhib,Tau fil binding,Pol III holo inh,Luciferase inh,PK Bst,ERK AVP block
Clc1ccc(OCc2nc(-c3ccncc3)no2)c(Cl)c1,-,-,-,15.8µM,-,?
Cn1c(=O)c2c(nc(NCc3ccco3)n2C/C=C/c2ccccc2)n(C)c1=O,-,-,-,-,-,31.6µM
O=C(Nc1ccc2c(c1)OCCO2)C1CCC1,-,-,-,-,-,-
CN(C)c1ccc(NC(=O)Nc2cccc(Cl)c2)cc1,-,5.01µM,-,10µM,.,-
CCN(CCCNC(=O)CN(C)S(=O)(=O)c1cccc2nsnc12)c1cccc(C)c1,-,15.8µM,-,-,-,-
O=Nc1c(-c2c(O)[nH]c3cc(Br)ccc23)[nH]c2ccccc12,-,.,.,.,.,10µM
Cc1cc(N2CCCCC2)n2ncc(-c3ccc(Cl)cc3)c2n1,-,-,-,12.6µM,-,-
O=[N+]([O-])c1ccc(NCCO)c(OCCO)c1,-,-,-,.,.,-
N/C(CSc1nc(-c2ccccc2)c(-c2ccccc2)o1)=N\O,12.6µM,-,-,-,.,31.6µM
N#Cc1c2c(c(NCc3ccco3)n3c1nc1ccccc13)CCC2,5.01µM,-,-,-,.,-
Cc1onc(-c2ccccc2Cl)c1C(=O)Nc1ccc2c(c1)OCO2,-,.,.,.,.,.
CCN(CC)CCCNC(=O)c1ccc(Cc2nc3ccccc3[nH]2)cc1,-,.,.,.,.,.
O=C(Nc1ccc2c(c1)OCCO2)NC1CCCCC1,-[11.4 µM],-[11.4 µM],-[11.4 µM],7.94µM,.,-
CCCC(=O)c1cc(O)c(O)cc1O,4µM,?,?,.,.,-
OC[C@@H]1O[C@@H](n2cnc3c(N[C@@H]4C[C@@H]5CC[C@H]4C5)ncnc32)[C@@H](O)[C@H]1O,-,-,-,-,.,-
c1ccc2c(c1)C(=NCC1CCCO1)NC2=NCC1CCCO1 (configuration not stated),-,-,-,-,-,-
O=C(c1cc2nc(-c3ccco3)cc(C(F)(F)F)n2n1)N1CCN(c2ccc(F)cc2)CC1,?,12.6µM,-,-,.,-
COc1ccc(C2=NO[C@@H]3C(=O)N(c4c(C)cccc4C)C(=O)[C@H]23)cc1OC,-,-,-,-,-,-
C=CCCCCCCCCCCCc1ccco1,-,.,.,.,.,-
CC(C)[C@@H](C(=O)O)N1C(=O)c2ccccc2C1=O,-[11.4 µM],-[11.4 µM],-[11.4 µM],-[11.4 µM],.,-[11.5 µM]
Clc1ccccc1-c1nccc(NCc2ccccc2)n1,-,-,-,-[2.29 µM],.,?
COc1ccc(OC2C=CC(C#Cc3ccc(C(C)(C)C)cc3)OC2CO)cc1 (configuration not stated),-[11.4 µM],.,.,.,.,-[11.5 µM]
CCOC(=O)CCN1C(=O)[C@H]2[C@H]3[C@H](O)[C@H](O)C/C(=N/OC/C=C(\C)CCC=C(C)C)[C@H]3CC[C@@H]2C1=O,-[11.4 µM],.,.,-[11.4 µM],.,-[11.5 µM]
O=C(OCC(=O)N1CCc2ccccc21)c1ccccc1,-,-,-,20µM,.,-
c1csc(CNc2ncncc2-c2ccc3c(c2)OCO3)c1,?,-,-,-[2.29 µM],.,6.3µM
SMILES,ALOX15 inhib,Tau fil binding,Pol III holo inh,Luciferase inh,PK Bst,ERK AVP block
N#Cc1cccc(NC(=O)N2CC[C@@]3(CCCN(C(=O)c4cc(C(F)(F)F)cc(C(F)(F)F)c4)C3)C2)c1,-,-,-,-[11.4 µM],.,-
Cc1ccc(C)o1,-,-,-,.,.,-
COc1cccc(Cn2c(=O)c(-c3cc(F)cc(F)c3)nc3cnc(N(C)C)nc32)c1,-,-,-,-[11.4 µM],.,-
CCOC(=O)c1c(NC(=O)CN2CCOCC2)sc2c1CCCC2,25.1µM,-,-,-,-,?
CC1(C)OC(C(O)(c2cc(F)c(F)c(F)c2)c2cc(F)c(F)c(F)c2)C(C(O)(c2cc(F)c(F)c(F)c2)c2cc(F)c(F)c(F)c2)O1 (configuration not stated),-[11.4 µM],.,.,.,.,-[11.5 µM]
Cc1cc(NC(=O)Nc2ccc(N(C)C)cc2)c2cc(F)cc(F)c2n1,-,31.6µM,-,-,.,?
CC1=CC(C)(C)N2C(=O)C3(C(C#N)=C(N)Oc4cc(O)ccc43)c3cccc1c32 (configuration not stated),-,3.98µM,-,-,-,-
Cc1cccc(CNc2nc(-c3ccccc3CN(C)C)nc3ccccc23)c1,-,-,-,-[2.29 µM],.,-
COC(=O)C1=C(C)Nc2ccc(C)cc2S1,10µM,20µM,-,-,.,?
CCOC(=O)C1=C(C)NC(C)=C(C(=O)OCC)C1,10µM,-,-,-,-,-
COc1ccc2nc3c(c(-c4ccccc4)c2c1)CCC3,.,-,-,.,.,-
Cc1cccc2c1Oc1ccccc1[C@@H]2NC(=O)c1ccc([N+](=O)[O-])cc1,-[11.4 µM],-[11.4 µM],-[11.4 µM],-[11.4 µM],.,-[11.5 µM]
CS(=O)(=O)N1CCC2(CC1)CN(Cc1ccc(C#N)cc1)C2,-,-,-,-[11.4 µM],.,-
O=C1C(C=NCc2ccco2)=C(O)c2ccccc21,-,25.1µM,-,12.6µM,.,-
COc1cccc(CC(NC(C)=O)C(=O)NC2CCN(c3nc(C)cc(C)c3C#N)CC2)c1 (configuration not stated),-,-,-,-,-,-
COc1ccc(/C=C/C(=O)c2cc(O)ccc2O)cc1,20µM,.,.,.,.,?
Fc1ccc(Nc2ccnc(-c3ccoc3)n2)cc1,?,13µM,-,-[2.29 µM],.,32µM
Cn1c(NCc2ccco2)nc2ccccc21,-,15.8µM,-,-,-,?
OC[C@H]1NC[C@@H](O)[C@@H](O)[C@H]1O,?,?,-,-,.,-
CCCCCc1c(C)nc(NCc2ccccc2)[nH]c1=O,-,32µM,-,-,-,-
COc1ccccc1CN1CCCC2(CCN(C(=O)c3cnccn3)CC2)C1,-,-,-,-[11.4 µM],.,-
Nc1nc(COc2ccc3ccccc3c2)cs1,-,-,-,25µM,-,-
O=C1C=C[C@@H](O)[C@H]2[C@@H]3C(=O)N(c4cccc(Oc5ccccc5)c4)C(=O)[C@@H]3CC[C@H]12,-[11.4 µM],.,.,-[11.4 µM],.,-[11.5 µM]
COc1ccccc1-c1ccc2ncnc(N3CCOCC3)c2c1,-,-,-,-[2.29 µM],.,10µM
O=C(Nc1ccc2c(c1)ncn2-c1ccccc1)c1ccco1,-,-,-,12.6µM,10,-
SMILES,ALOX15 inhib,Tau fil binding,Pol III holo inh,Luciferase inh,PK Bst,ERK AVP block
O=C(NCCc1ccc(Cl)cc1)C1CCN(C(=O)c2sccc2-n2cccc2)CC1,-,-,-,-,-,15.8µM
COc1ccc(Oc2ncc3ncc(=O)n(C[C@H]4CCCO4)c3n2)cc1,-,-,-,-[11.4 µM],.,-
CSc1ccc(NC(=O)Nc2cc(C)ccn2)cc1,-[11.4 µM],-[11.4 µM],-[11.4 µM],2.51µM,.,-[11.5 µM]
CC(C)(C)n1ncc2c(=O)n(CC(=O)c3ccc(Cl)cc3)cnc21,-,-,-,20µM,.,-
O=c1c(-c2cc(F)cc(F)c2)nc2cncnc2n1Cc1ccc(F)cc1,7.9µM,?,-,-[11.4 µM],.,-
CC(C)COc1ccc(-c2nnc(-c3ccco3)o2)cc1,-,-,-,16µM,9.5,-
N#C/C(=C\c1ccc(O)c(O)c1)C(=O)OCCc1cccs1,?,-,-,-,.,-
Cc1cc2ncn(C3CC(=O)N(Cc4ccccc4)C3=O)c2cc1C (configuration not stated),-,-,-,-,-,31.6µM
COc1ccc(/C=C/C(=O)c2ccc(C)s2)cc1,-,.,.,.,.,-
CCCCS(=O)(=O)/C=C\C1C2C=CC(C2)C1S(=O)(=O)CCCC (configuration not stated),-,-,-,-,-,-
